Where “and” joins values, the source holds several entries; their conditions need not be identical. Equal values may be shown once. Results filed as inconclusive are left out. Where a structure was tested more than once in an assay, its records may differ in their call. Calls of active or inactive are those of the source. Unless noted, calls follow the shape of the dose curve; as a rule, active = well fitted curve in the direction sought with a large enough effect in the repeat runs; inconclusive = weak or mixed curves; inactive = no such curve, though single readings can be large; an effect the other way counts as inactive or inconclusive.

A short description of assay [1]: qHTS assay to identify small molecule antagonists of the glucocorticoid receptor (GR) signaling pathway - cell viability counter screen (AID 720693). Also: nearly all actives have a fitted effect of over 55% in size. In general terms: In qHTS, concentration-response curves come from the screen itself.
Assay [2] is described as follows: qHTS assay for identifying genotoxic compounds that show differential cytotoxicity against isogenic chicken DT40 cell lines with known DNA damage response pathways - Rev3 mutant cell line (AID 743014). Also: nearly all actives have a fitted effect of over 55% in size. Also: potency is read from the fitted curve at half-maximal effect.
Assay [3] in a line: qHTS assay to identify small molecule antagonists of the androgen receptor (AR) signaling pathway - cell viability counter screen (AID 743033; also: nearly all actives have a fitted effect of over 45% in size).
A short description of assay [4]: qHTS assay to identify small molecule antagonists of the thyroid receptor (TR) signaling pathway - cell viability counter screen (AID 743064). Also: nearly all actives have a fitted effect of over 50% in size. The gist of the method:
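In-well cytotoxicity read by CellTiter-Fluor (30 min, 37 C) following 23.5 h exposure of GH3 cells bearing a TRE-luciferase sensor. Compounds were added alongside 1 nM (final) T3 to drive TR transactivation.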

The nature of assay [5]: qHTS assay to identify small molecule antagonists of the thyroid receptor (TR) signaling pathway (AID 743065). Also: nearly all actives have a fitted effect of over 55% in size. Also: potency is read from the fitted curve at half-maximal effect. The gist of the method: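 GH3.TRE-Luc rat pituitary cells carrying two TR response elements driving luciferase were plated for 4 h, given compound plus 1 nM T3 (final), and incubated 23.5 h at 37 C. ONE-Glo luminescence measured reporter inhibition; CellTiter-Fluor fluorescence tracked cytotoxicity.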

Assay [6] has as its system thyroid hormone receptor (rat, GH3 cells). The assay is described as follows: qHTS assay to identify small molecule agonists of the thyroid receptor (TR) signaling pathway (AID 743066; calls by dose curve).
Assay [7] concerns the target Estrogen receptor (Homo sapiens) (UniProt P03372). The assay is described as follows: qHTS assay to identify small molecule antagonists of the estrogen receptor alpha (ER-alpha) signaling pathway (AID 743069; active = well fitted curve in the direction sought with a large enough effect in the signal ratio in the repeat runs, not every such curve was filed as active; the % refers to the signal ratio). The gist of the method: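 Screening used a UAS-driven beta-lactamase reporter integrated into HEK293 cells expressing ER-alpha, stimulated with 17beta-estradiol alongside test compounds over 18 hr at 37C; signal came from LiveBLAzer B/G FRET fluorescence.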

The nature of assay [8]: qHTS assay to identify small molecule antagonists of the estrogen receptor alpha (ER-alpha) signaling pathway - cell viability counter screen (AID 743074; calls by dose curve; also: nearly all actives have a fitted effect of over 45% in size).
The target of assay [9] is Estrogen receptor (Homo sapiens) (UniProt P03372). The assay is described as follows: qHTS assay to identify small molecule agonists of the estrogen receptor alpha (ER-alpha) signaling pathway (AID 743075; calls by dose curve; also: potency is read from the fitted curve at half-maximal effect).
Assay [10] in a line: qHTS assay to identify small molecule antagonists of the estrogen receptor alpha (ER-alpha) signaling pathway using the BG1 cell line - cell viability counter screen (AID 743081).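 Also: compound given together with 17beta-estradiol as the ER stimulus; series mostly up to about 70 µM; nearly all actives have a fitted effect of over 45% in size.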
The target of a further assay is Aromatase (Homo sapiens) (UniProt P11511). The assay can be described thus: qHTS assay to identify aromatase inhibitors (AID 743083). Also: nearly all actives have a fitted effect of over 55% in size. Also: potency is read from the fitted curve at half-maximal effect.
Assay [11] can be described thus: qHTS assay for identifying genotoxic compounds that show differential cytotoxicity against isogenic chicken DT40 cell lines with known DNA damage response pathways - wild type cell line (AID 743012). Also: nearly all actives have a fitted effect of over 60% in size. Also: potency is read from the fitted curve at half-maximal effect. The gist of the method: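 300 wt DT40 cells/well; cpd (DMSO) pintool-transferred after ~0.5 h at 37 C/5% CO2; 40 h incubation; CellTiter-Glo added, 30 min RT; luminescence read.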

Assay [12] concerns the target Androgen receptor (Homo sapiens) (UniProt P10275). The assay can be described thus: qHTS assay to identify small molecule antagonists of the androgen receptor (AR) signaling pathway (AID 743035; active = well fitted inhibition curve with a large enough effect in the signal ratio in the repeat runs, not every such curve was filed as active; the % refers to the signal ratio). The gist of the method:
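In this cell-based reporter screen, compounds were tested in concentration series against R1881-activated HEK293 cells expressing beta-lactamase under UAS control; after 16 h at 37C, FRET substrate was added and fluorescence read 2 h later.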

The target is the same in assay [13]. The assay can be described thus: qHTS assay to identify small molecule agonists of the androgen receptor (AR) signaling pathway (AID 743036; active = well fitted activation curve with a large enough effect in the signal ratio in the repeat runs, with a control signal flat, not every such curve was filed as active; the % refers to the signal ratio). The gist of the method: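 Activation was read as beta-lactamase FRET signal from LiveBLAzer B/G substrate, added for 2 h at room temperature. Before that, GeneBLAzer AR-UAS-bla GripTite (HEK293) cells had 16 h compound exposure at 37C.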

Assay [14] shares this target. The assay is described as follows: qHTS assay to identify small molecule agonists of the androgen receptor (AR) signaling pathway using the MDA cell line (AID 743040; also: nearly all actives have a fitted effect of over 20% in size). The gist of the method:
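Agonist activity is measured as luciferase luminescence in human MDA-kb2 cells whose MMTV reporter responds to both AR and GR. Compounds in DMSO incubate 16 h at 37C, 0% CO2, and ONE-Glo is read after 30 min.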

A short description of assay [15]: qHTS assay to identify small molecule antagonists of the androgen receptor (AR) signaling pathway using the MDA cell line - cell viability counter screen (AID 743041; also: nearly all actives have a fitted effect of over 45% in size). The gist of the method: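 qHTS viability read-out; MDA-kb2 AR-luc; R1881-stimulated; 16 h exposure at 37C, 0% CO2; CellTiter-Fluor, 30 min; fluorescence intensity.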
In assay [16] the target is Androgen receptor (Homo sapiens) (UniProt P10275). The assay is described as follows: qHTS assay to identify small molecule antagonists of the androgen receptor (AR) signaling pathway using the MDA cell line (AID 743042; also: nearly all actives have a fitted effect of over 55% in size). The gist of the method: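 MDA-kb2 cells (human breast carcinoma, stably carrying an MMTV-luciferase reporter responsive to AR and GR) were plated at 3,000 cells/well and preincubated 5 hr at 37C, then given compound plus R1881 agonist for 16 h. ONE-Glo luminescence was read.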

The target of assay [17] is Estrogen receptor (Homo sapiens) (UniProt P03372). The assay is described as follows: qHTS assay to identify small molecule agonists of the estrogen receptor alpha (ER-alpha) signaling pathway using the BG1 cell line (AID 743079). Also: nearly all actives have a fitted effect of over 20% in size. Also: potency is read from the fitted curve at half-maximal effect.
Assay [18] can be described thus: qHTS assay to identify small molecule antagonists of the estrogen receptor alpha (ER-alpha) signaling pathway using the BG1 cell line (AID 743080; calls by dose curve;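 also: BG1 cells stimulated with 17beta-estradiol alongside compound; nearly all actives have a fitted effect of over 25% in size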; also: potency is read from the fitted curve at half-maximal effect). The gist of the method:
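BG1-Luc-4E2 cells (endogenous full-length ER-alpha, 4xERE luciferase) hormone-starved 5 days in charcoal-stripped FBS, plated 4,000/well for 24 h, then compound plus 17beta-estradiol for 21.5 h at 37 C; ONE-Glo luminescence read.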

Chain of Aromatase (Homo sapiens) (P11511 whole entry, looked up): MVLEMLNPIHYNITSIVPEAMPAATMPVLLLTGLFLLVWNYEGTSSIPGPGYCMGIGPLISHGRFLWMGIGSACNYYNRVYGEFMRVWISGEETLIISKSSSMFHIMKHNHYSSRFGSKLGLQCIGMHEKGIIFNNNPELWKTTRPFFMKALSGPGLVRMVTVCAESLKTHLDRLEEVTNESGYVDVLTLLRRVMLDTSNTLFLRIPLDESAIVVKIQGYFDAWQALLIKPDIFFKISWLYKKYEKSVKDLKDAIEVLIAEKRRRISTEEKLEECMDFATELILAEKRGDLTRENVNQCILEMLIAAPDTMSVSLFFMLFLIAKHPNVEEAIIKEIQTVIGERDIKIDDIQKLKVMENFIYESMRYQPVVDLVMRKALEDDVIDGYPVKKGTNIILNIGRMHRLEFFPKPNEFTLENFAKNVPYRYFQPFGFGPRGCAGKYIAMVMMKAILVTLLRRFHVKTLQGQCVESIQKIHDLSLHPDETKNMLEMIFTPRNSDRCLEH
Chain of Estrogen receptor (Homo sapiens) (P03372 whole entry, looked up): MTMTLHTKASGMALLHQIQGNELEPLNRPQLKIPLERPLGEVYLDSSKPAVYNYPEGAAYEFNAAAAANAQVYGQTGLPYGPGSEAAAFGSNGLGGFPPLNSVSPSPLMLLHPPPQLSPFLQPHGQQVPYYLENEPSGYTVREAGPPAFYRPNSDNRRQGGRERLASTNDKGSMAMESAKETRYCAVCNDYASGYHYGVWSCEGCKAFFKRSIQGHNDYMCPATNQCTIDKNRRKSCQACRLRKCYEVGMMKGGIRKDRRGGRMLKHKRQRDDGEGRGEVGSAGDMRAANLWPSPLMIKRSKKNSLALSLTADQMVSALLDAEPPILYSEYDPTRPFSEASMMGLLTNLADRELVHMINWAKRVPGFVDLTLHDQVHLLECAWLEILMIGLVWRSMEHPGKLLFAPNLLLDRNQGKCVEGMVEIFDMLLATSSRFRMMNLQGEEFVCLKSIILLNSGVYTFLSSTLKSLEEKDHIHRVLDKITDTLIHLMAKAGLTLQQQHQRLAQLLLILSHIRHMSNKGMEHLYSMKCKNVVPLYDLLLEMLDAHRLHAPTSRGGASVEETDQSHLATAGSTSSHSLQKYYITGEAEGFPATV
Chain of Androgen receptor (Homo sapiens) (P10275 whole entry, looked up): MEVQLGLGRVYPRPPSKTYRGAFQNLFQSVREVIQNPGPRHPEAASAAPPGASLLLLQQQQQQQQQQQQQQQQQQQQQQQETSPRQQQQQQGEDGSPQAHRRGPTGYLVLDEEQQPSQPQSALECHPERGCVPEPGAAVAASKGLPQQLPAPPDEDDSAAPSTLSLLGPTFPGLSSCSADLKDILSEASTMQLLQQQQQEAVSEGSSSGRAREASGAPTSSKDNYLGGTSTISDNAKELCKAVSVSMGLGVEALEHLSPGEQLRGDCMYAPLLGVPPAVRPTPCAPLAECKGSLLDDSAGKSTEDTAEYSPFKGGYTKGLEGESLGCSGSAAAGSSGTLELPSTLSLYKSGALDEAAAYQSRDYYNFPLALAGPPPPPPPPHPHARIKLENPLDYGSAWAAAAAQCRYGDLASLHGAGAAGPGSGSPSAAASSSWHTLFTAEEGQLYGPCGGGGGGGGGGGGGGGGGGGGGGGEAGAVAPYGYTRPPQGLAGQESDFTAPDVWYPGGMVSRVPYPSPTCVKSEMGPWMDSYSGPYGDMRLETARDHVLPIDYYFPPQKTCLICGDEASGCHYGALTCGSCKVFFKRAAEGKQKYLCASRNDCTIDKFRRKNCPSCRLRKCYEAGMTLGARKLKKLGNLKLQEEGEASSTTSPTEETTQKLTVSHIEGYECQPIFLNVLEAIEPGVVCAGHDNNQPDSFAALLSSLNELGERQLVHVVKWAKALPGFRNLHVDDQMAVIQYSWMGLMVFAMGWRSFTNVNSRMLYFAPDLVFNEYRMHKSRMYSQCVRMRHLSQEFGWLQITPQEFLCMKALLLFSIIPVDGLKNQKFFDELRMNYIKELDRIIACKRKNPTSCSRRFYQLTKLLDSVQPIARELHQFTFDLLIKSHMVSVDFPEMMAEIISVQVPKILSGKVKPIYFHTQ

In the case of `NC(N)=NC(N)=NCCc1ccccc1`, the Potency result (in assay [1]; in [4]; in assay [7]; in assay [9]; in [10]; with Aromatase (Homo sapiens)) was “inactive” each time. In addition, the Potency is 29.8 µM (active) and 17.1 µM (active) and 27.3 µM (active) in [2]; 60.8 µM (active) in assay [5]. In addition, the compound was classed as inactive in assay [3], in [6] and in [8].
As to `COCCOCCOC`, the Potency entry in assay [1], in assay [11], in assay [2], in [12], in [14] and in assay [15] was “inactive” each time. In addition, the Potency entry in [16], in [4], in assay [5], in assay [7], in assay [9] and in assay [17] was “inactive” in each case. In addition, the Potency result (in assay [18]; in [10]; in the assay with Aromatase (Homo sapiens)) was “inactive” throughout. The compound was called inactive in assay [13], in [6] and in [8].
Regarding `Cc1c(N(C)C)c(=O)n(-c2ccccc2)n1C`, the Potency result in [1], in [11], in [2], in [15], in assay [4] and in assay [5] was “inactive” in each case. The Potency entry (in [7]; in assay [9]; in assay [17]; in assay [18]; in [10]; in the assay with Aromatase (Homo sapiens)) was “inactive” throughout. Further, the call in assay [6] and in [8] was inactive.
`C[C@]12CC[C@@H]3c4ccc(O)cc4C[C@@H](CCCCCCCCCS(=O)CCCC(F)(F)C(F)(F)F)[C@H]3[C@@H]1CC[C@@H]2O` (stereo partly drawn): the Potency result in assay [1], in assay [12], in assay [14], in [15], in [16] and in [10] was “inactive” each time. The Potency is 8.41 µM (active) in [11]; 11.9 µM (active) and inactive in assay [2]; 4.2 nM (active) and 0.7 nM (active) in assay [5]; 59.6 nM (active) and 15.3 nM (active) with Aromatase (Homo sapiens). Also, the outcome in [13], in assay [6] and in assay [8] was inactive.
On to `CC(=O)OC/C=C(C)/C=C/C=C(C)/C=C/C1=C(C)CCCC1(C)C`, for which the Potency entry in assay [1], in assay [15], in assay [4], in assay [5], in assay [7] and in assay [17] was “inactive” each time. Also, the Potency result (in [18]; in [10]; in the assay with Aromatase (Homo sapiens)) was “inactive” throughout. Moreover, the Potency in assay [11] was 61.1 µM (active); in assay [2], “inactive and 59.6 µM (active) and 54.5 µM (active)”; in assay [9], “inactive and 33.8 µM [activator] (active)”. Besides, the compound was classed as inactive in assay [6] and in assay [8].
In the case of `C=CCOC(=O)CC(C)C`, the Potency result in assay [1], in [11], in assay [2], in [15], in [4] and in [5] was “inactive” in each case. Also, the Potency result (in [7]; in [9]; in assay [17]; in assay [18]; in [10]; with Aromatase (Homo sapiens)) was “inactive” in each case. Also, the outcome in assay [6] and in [8] was inactive.
On to `CN/C(=C\[N+](=O)[O-])NCCSCc1ccc(CN(C)C)o1`, for which the Potency result in assay [1], in assay [11], in [2], in assay [15], in assay [4] and in [7] was “inactive” throughout. The Potency entry (in assay [9]; in [17]; in assay [18]; in [10]; with Aromatase (Homo sapiens)) was “inactive” each time. Moreover, the compound was called inactive in assay [3] and in assay [8].
For the compound `NC(=O)c1ccc([N+](=O)[O-])cc1Cl`, the Potency entry in assay [1], in assay [11], in assay [2], in assay [15], in assay [4] and in assay [5] was “inactive” throughout. Moreover, the Potency result (in assay [10]; with Aromatase (Homo sapiens)) was “inactive” throughout. Besides, the result in [3], in assay [6] and in [8] was inactive.
As to `COc1ccccc1O`, the Potency entry in assay [1], in assay [11], in assay [2], in assay [15], in [4] and in [5] was “inactive” throughout. Further, the Potency entry (in [7]; in [9]; in [17]; in assay [18]; in assay [10]; with Aromatase (Homo sapiens)) was “inactive” throughout. For the same compound, the call in [6] and in assay [8] was inactive.
Turning to `C=CC(=O)NC(C)(C)CS(=O)(=O)O`, the Potency entry in assay [1], in assay [11], in assay [2], in assay [15], in [4] and in assay [5] was “inactive” in each case. The Potency result (in [7]; in assay [9]; in [17]; in [18]; in assay [10]; in the assay with Aromatase (Homo sapiens)) was “inactive” each time. Also, the result in assay [6] and in assay [8] was inactive.
For the compound `CC1=C(/C=C/C(C)=C/C=C/C(C)=C/C(=O)O)C(C)(C)CCC1`, the Potency result (in assay [1]; in [15]; in assay [4]; in assay [10]; with Aromatase (Homo sapiens)) was “inactive” each time. The Potency was 33.5 µM (active) and 54.4 µM (active) in [11]; 77 µM (active) and 61.1 µM (active) in [2]; 335 nM (active) and 77 nM (active) in [18]. In addition, the compound was classed as inactive in assay [8].
With `NC(=O)NO`, the Potency result in [1], in assay [11], in assay [15], in assay [4], in [5] and in [10] was “inactive” in each case. The Potency entry with Aromatase (Homo sapiens) is “inactive”. The Potency result in assay [2] is “inactive and 61.1 µM (active)”. In addition, the compound was classed as inactive in [3], in [6] and in assay [8].
As for `C1CNCCN1`, the Potency result in assay [1], in [11], in assay [15], in assay [4], in assay [5] and in assay [7] was “inactive” each time. In addition, the Potency result (in assay [9]; in assay [18]; in [10]; in the assay with Aromatase (Homo sapiens)) was “inactive” throughout. Besides, the Potency entry was “inactive and 62.9 µM (active)” in assay [2]; “inactive and 68 µM (active)” in assay [17]. Besides, the outcome in assay [6] and in assay [8] was inactive.
As for `CC(=O)/C=C/C1=C(C)CCCC1(C)C`, the Potency result in assay [1], in [11], in [2], in [15], in assay [4] and in assay [5] was “inactive” each time. The Potency entry (in [7]; in assay [9]; in [17]; in [18]; in assay [10]; in the assay with Aromatase (Homo sapiens)) was “inactive” in each case. In addition, the outcome in [6] and in assay [8] was inactive.
With `COC(=O)c1ccc(O)cc1`, the Potency entry in assay [1], in assay [11], in [2], in assay [15], in assay [4] and in [5] was “inactive” each time. Also, the Potency result (in [7]; in assay [9]; in [17]; in assay [18]; in assay [10]; with Aromatase (Homo sapiens)) was “inactive” each time. Besides, the compound was classed as inactive in assay [6] and in assay [8].

These data come from PubChem BioAssay (Tox21).
